Screening results as filed in PubChem.
NPC1 promoter act – activators of NPC1 promoter. Huh7 NPC1 promoter luciferase reporter, 24 h. Potency, µM (doses to about 9.22 µM), for inactives: at the top dose activation, actives largely listed as activators. actives 2.4% (n = 320,000). AID 485313; note: % of control where 0% means no effect; nearly all actives have a fitted effect of over 60% in size
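Cells: Huh7 expressing luciferase under the NPC1 promoter, 1500/well. Seeded 2 h, compound added, incubated 24 h at 37 °C. Luciferase reagent, 10 min ambient, then luminescence.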
ELG1 genotoxic – genotoxicity induction in ELG1-luciferase HEK293T cells | HEK293T ELG1-luciferase reporter, luminescence, 16 h | Potency, µM (series often up to 46 µM), for inactives: at the highest dose activity change, positive = activation, most hits filed as activators | actives 1.3% (n = 330,000) | AID 504466; note: % of control where 0% means no effect; nearly all actives have a fitted effect of over 60% in size
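HEK293T cells expressing luciferase-tagged ELG1 were exposed to compound or DMSO vehicle for 16 hr at 37 °C and 5% CO2. Luciferase activity was then measured with ONE-Glo after 30 min at room temperature.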
FLuc counter – firefly luciferase modulation, counter-screen for miR-21 project | actives 6.9% (n = 360,000) | Potency, µM (highest dose often 57.5 µM), inactives show at the highest dose activity change, negative = inhibition, usual class: inhibitors | P08659 | purified FLuc, Km substrates, luminescence inhibition;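 note: plate controls were vehicle for no effect and reference inhibitor for full effect; nearly all actives have a fitted effect of over 55% in size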
Target sequence (P08659 whole entry, looked up): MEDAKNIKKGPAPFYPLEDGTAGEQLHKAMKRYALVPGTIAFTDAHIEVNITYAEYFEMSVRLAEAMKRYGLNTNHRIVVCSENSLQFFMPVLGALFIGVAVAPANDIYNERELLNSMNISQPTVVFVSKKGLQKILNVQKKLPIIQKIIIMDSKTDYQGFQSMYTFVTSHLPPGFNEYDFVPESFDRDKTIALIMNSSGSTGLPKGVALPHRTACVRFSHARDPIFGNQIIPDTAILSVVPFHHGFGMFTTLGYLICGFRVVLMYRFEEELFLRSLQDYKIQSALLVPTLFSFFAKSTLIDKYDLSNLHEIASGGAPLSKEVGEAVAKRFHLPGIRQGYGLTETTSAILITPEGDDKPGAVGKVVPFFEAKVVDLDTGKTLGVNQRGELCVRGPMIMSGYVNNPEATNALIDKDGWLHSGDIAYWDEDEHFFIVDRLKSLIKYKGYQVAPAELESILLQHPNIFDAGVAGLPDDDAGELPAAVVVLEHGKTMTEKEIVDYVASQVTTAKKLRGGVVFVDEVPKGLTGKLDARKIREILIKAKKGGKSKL
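Biochemical qHTS of compounds, final roughly 60 µM downward over six points, against 10 nM purified firefly luciferase using Km concentrations of substrates (10 uM D-luciferin, 10 uM ATP) in Tris acetate pH 7.5 buffer; luminescence output.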
Rab9 promoter act – activators of Rab9 promoter. Huh7 Rab9 promoter-luciferase reporter, luminescence, 24 h. Potency, µM (series often up to 9.22 µM), without a hit: at the top dose activation, negative = inhibition, actives largely listed as activators. actives 2.8% (n = 320,000). AID 485297; note: % of control where 0% means no effect; nearly all actives have a fitted effect of over 60% in size
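Luciferase signal after 10 min detection reagent at ambient indicates Rab9 promoter upregulation; stably transfected Huh7 cells were treated 24 h with compound in DMSO at 37 °C, 5% CO2.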
SMN2 splice enh – SMN2 splice variant enhancement | HEK293 SMN2-luciferase splicing reporter, luminescence, 30-36 h | Potency, µM (top dose mostly 46.1 µM), inactives show at the top dose activity change, positive = activation, usual class: activators | actives 2.8% (n = 210,000) | AID 1458; note: % of control where 0% means no effect; nearly all actives have a fitted effect of over 55% in size
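HEK293 cells carry an SMN2 […]–luciferase reporter in which exon 7 inclusion puts luciferase in frame. Cells were plated 10-12 h before compound addition, then incubated 30-36 h at 37C. ONE-Glo luminescence was read; sodium butyrate at 4.5 mM final served as control.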
Luc counter – blocks Kinase-Glo luciferase, a counter-screen artifact; Kinase-Glo luciferase, ATP luminescence, 8 min; actives 0.28% (n = 200,000); Potency, µM (doses to about 38.3 µM), inactives show at the top dose activity change, negative = inhibition, actives largely listed as inhibitors; AID 1379; Q27757; note: % is set by controls: 0 for no effect and ±100 for the full control effect; nearly all actives have a fitted effect of over 60% in size
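Light output from Kinase-Glo luciferase with luciferin and 10 uM ATP in 50 mM imidazole pH 7.2, KCl, MgCl2, Tween 20, BSA; compound pin-delivered, 8-min ambient incubation, then luminescence read.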
An asterisk follows results filed as active; ? = inconclusive; nt = no result given; [ ] = another dose, or the depositor's remark. An excerpt weighted towards active compounds, which were near 7.4% of everything screened. Calls come from the whole dose curve; as a rule, active = well fitted curve in the direction sought with a large enough effect; inconclusive = small, poorly fitted or top-dose-only effect, or another doubt; inactive = no such curve, though single readings can be large; an effect the other way counts as inactive or inconclusive. Potency is the fitted concentration of half-maximal effect.

SMILES | NPC1 promoter act | ELG1 genotoxic | FLuc counter | Rab9 promoter act | SMN2 splice enh | Luc counter
O=C(Nc1cccc(C(=O)O)c1)Nc1ccc2c(c1)OCO2 | ? | -21% | 0.11µM* | ? | nt | nt
O=C(/C=C/c1cccc2ccccc12)c1ccncc1 | -8% | -6% | 9.5µM* | -8% | -61% | 1%
c1ccc(-n2ncc3c(NCc4ccco4)ncnc32)cc1 | ? | 10µM* | 24µM* | ? | nt | 1%
Fc1ccc(C(NCCc2ccccc2)c2nnc(-c3ccccc3Cl)o2)cc1 (stereo unspecified) | nt | nt | -4% | nt | -13% | nt
O=C(Nc1scc(-c2ccccc2)c1C(=O)O)c1ccccc1Cl | -3% | 1% | ? | 1% | nt | nt
CCN(CC)S(=O)(=O)c1ccc(C(=O)NCCSc2c(-c3ccc(F)cc3)[nH]c3ccccc23)cc1 | nt | nt | 2% | nt | -38% | nt
Cc1cc(C)c2c(n1)sc1c(=O)n(-c3cc(Cl)ccc3C)nnc12 | nt | nt | 7% | nt | -6% | nt
Cc1cnc(CNc2ncncc2-c2ccccc2C(F)(F)F)cn1 | nt | nt | nt | nt | -12% | -1%
CC1CC1C(=O)Nc1ccc(-c2ccccc2)cc1 (stereo unspecified) | 3.2µM* | ? | 9.5µM* | 2.5µM* | 13µM* | 1%
O=C1OC(C(=O)Nc2ccccc2)Cc2ccccc21 (stereo unspecified) | 16% | 11% | 17µM* | ? | 16% | -1%
CCOC(=O)c1c(C)[nH]c(C)c1S(=O)(=O)N1CCC(C(=O)NCc2ccc(F)cc2)CC1 | nt | nt | -7% | nt | nt | nt
COc1cc(NC(=O)c2ccc(-c3nc(CSc4ccccc4)c(C)o3)cc2)cc(OC)c1 | nt | nt | -12% | nt | nt | nt
CCOC(=O)C1CCN(C(=O)c2c(C)nn(-c3ccc(F)cc3)c2-n2cccc2)CC1 | nt | nt | 1% | nt | nt | nt
COc1ccc(Br)cc1/C=C/c1ccc2cccc(O)c2n1 | 28% | 4% | ? | 8% | nt | nt
Cc1ccc(/C=N/Nc2ccc3ccccc3n2)o1 | 0.71µM* | ? | 0.48µM* | 0.13µM* | 1.1µM* | ?
Cc1ccc2nc(C(F)(F)F)c(C#N)c(N)c2c1 | 8% | -36% | -1% | -6% | 14µM* | 2%
CCn1cc2nc(SCC(=O)Nc3cc(OC)ccc3OC)n(Cc3ccc(Cl)cc3)c(=O)c2n1 | nt | nt | 5% | nt | -12% | nt
Cc1ccc(-c2nc3ccc(NS(=O)(=O)c4ccccc4)cc3[nH]2)o1 | 4µM* | ? | 12µM* | ? | ? | -7%
Cc1oc2ccc(OCc3ccccc3Cl)cc2c1C(=O)O | -1% | 0% | 0% | -1% | nt | nt
COCCNC(=S)Nc1ccc(Cl)c(Cl)c1 | 2% | -2% | -2% | -1% | ? | 1%
C=C(C)C(=O)/C=C/CCC/C=C/C(=O)OCC | nt | nt | nt | nt | 4% | -1%
CCc1ccc2oc(-c3ccc(OC)cc3)cc(=Nc3c(C)n(C)n(-c4ccccc4)c3=O)c2c1 | ? | -14% | 8.5µM* | ? | -104% | -4%
CCOC(=O)c1cnc(SCC(=O)c2ccc(Cl)cc2)nc1N | 9% | ? | -2% | 1% | -9% | -2%
N#C/C(=C/c1ccc(N2CCCCC2)o1)c1cccc(F)c1 | -2% | 3.7µM* | 2.1µM* | 6% | 22% | -5%
COc1cccc(C2=NS(=O)(=O)N(C)C(C(=O)Nc3ccccc3SC)=C2)c1 | nt | nt | -8% | nt | nt | nt
Cc1ccc(-n2ncc3c(NCCO)ncnc32)cc1Cl | nt | nt | 6µM* | nt | nt | nt
CN(C(=O)c1ccco1)c1nc(-c2ccccc2)cs1 | 2.5µM* | ? | 5.4µM* | 2µM* | nt | nt
CSCCC(NS(=O)(=O)c1cccs1)C(=O)Nc1ccc(C)c(Cl)c1 (stereo unspecified) | nt | nt | -3% | nt | 4% | nt
Cc1nn(-c2ccccc2)cc1C(=S)Nc1ccccc1 | ? | 10% | 12µM* | ? | 23% | -1%
CC(C)(C)C1CCC(=NOC(=O)c2ccc(F)cc2)CC1 (stereo unspecified) | -7% | 0% | 19µM* | 3% | 1% | -2%
